{"source": "PubChem BioAssay AID1789", "about": "(The Scripps Research Institute Molecular Screening Center, 2009)", "note": "About 2,700 (0.93%) of roughly 290,000 compounds were called active.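 How the source made its calls: active means inhibition above the screen-wide mean plus 3 SD, computed separately per campaign (cut at about 16% in these data); inactive means the rest.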 Many of the other results were omitted from the sample, so actives are more common in it than they were.", "data": [{"system": "Heat shock protein HSP 90 (rabbit reticulocyte lysate; luciferase refolding)", "assay": "HSP90 inhibitors, primary screen, cell lysate, luminescence (AID 1789);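 further: 0% = DMSO wells and 100% = 60 µM geldanamycin wells; inhibitors lower the luminescence because luciferase stays unfolded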", "settings": "3 h, at 5.6 µM, stronger effect = higher value", "values": [{"compound": "O=C(CSC(=S)N1CCOCC1)c1ccccc1", "inhibition": "34.1% (active)"}, {"compound": "C=CCOc1c(Br)cc(/C=N\\n2nnnc2N)cc1OC", "inhibition": "6.06% (inactive)"}, {"compound": "O=[N+]([O-])c1ccc(N=Cc2c(O)ccc3ccccc23)cc1", "inhibition": "2.1% (inactive)"}, {"compound": "CCN(CC)CCNc1nc(-c2ccc(OC(F)F)cc2)c(C)s1", "inhibition": "1.64% (inactive)"}, {"compound": "COc1ccc(Nc2ncnc3ccc(Br)cc23)c(OC)c1", "inhibition": "35.7% (active)"}, {"compound": "O=C(CCN1C(=O)C2C3CCC(C3)C2C1=O)Nc1ccc(Cl)cc1Cl", "note": "(stereo not drawn)", "inhibition": "-1.86% (inactive)"}, {"compound": "Cc1cc(C)nc(N2CCC(C(=O)Nc3ccc4c(c3)OCCO4)CC2)n1", "inhibition": "0.65% (inactive)"}, {"compound": "CCCCOCCCNC(=O)c1ccccc1OCC", "inhibition": "29.5% (active)"}, {"compound": "C/C(=N\\Nc1nncc2ccccc12)c1ccc(Cl)c([N+](=O)[O-])c1", "inhibition": "3.18% (inactive)"}, {"compound": "O=C(OCc1ccc(Br)cc1)c1cccc(-c2nnc(-c3ccccc3)o2)c1", "inhibition": "3.03% (inactive)"}, {"compound": "Cc1nc(COc2cc3oc(=O)cc(C)c3cc2Cl)cs1", "inhibition": "1.76% (inactive)"}, {"compound": "Nc1ccc(-c2sc(N)nc2-c2ccccc2)cc1", "inhibition": "-4.32% (inactive)"}, {"compound": "COCCNc1ccc(-c2n[nH]c(=O)c3ccccc23)cc1[N+](=O)[O-]", "inhibition": "1.55% (inactive)"}, {"compound": "CCOC(=O)N1CCC(NC(=O)CCc2ccccc2)CC1", "inhibition": "2.73% (inactive)"}, {"compound": "O=c1c2ccccc2nc(N/N=C/c2ccccc2)n1O", "inhibition": "-0.57% (inactive)"}, {"compound": "O=C(Nc1ccc(Cl)cc1)c1cccc(OC(=S)N2CCOCC2)c1", "inhibition": "-7.8% (inactive)"}, {"compound": "CCOc1ccc(N/C=C/C(=O)c2cc(OC)c(OC)c(OC)c2)cc1", "inhibition": "-0.12% (inactive)"}, {"compound": "Cc1nc(-c2ccc([N+](=O)[O-])cc2)c(-c2ccccc2)o1", "inhibition": "10.2% (inactive)"}, {"compound": "Cc1nnc(SCC(=O)N2c3ccccc3C(C)(c3ccc(Cl)cc3)CC2(C)C)s1", "note": "(stereo not drawn)", "inhibition": "58.2% (active)"}, {"compound": "O=C(Oc1ccc(-c2nc(-c3ccccn3)no2)cc1)c1ccccc1", "inhibition": "3.06% (inactive)"}, {"compound": "O=C(O)c1ccc(/C=N/Nc2nc(N3CCCCC3)nc(N3CCCCC3)n2)cc1", "inhibition": "1.51% (inactive)"}, {"compound": "CCc1nc(N2CCN(C(C)=O)CC2)c2c3c(sc2n1)CCCC3", "inhibition": "0.58% (inactive)"}, {"compound": "CCn1c(=O)c(=O)[nH]c2c(=O)oc3ccc(S(=O)(=O)Nc4ccc(OC)cc4)cc3c21", "inhibition": "1.48% (inactive)"}, {"compound": "c1ccc(-c2ccc3c(c2)NC(C2Nc4cc(-c5ccccc5)ccc4O2)O3)cc1", "note": "(stereo not drawn)", "inhibition": "52.5% (active)"}, {"compound": "Cc1cnc(NC(=O)c2ccc(Cl)nc2)s1", "inhibition": "-0.28% (inactive)"}, {"compound": "Cc1ccc(NC(=O)Cn2nc(C)c3ccccc3c2=O)c(C)c1", "inhibition": "-0.05% (inactive)"}, {"compound": "O=C(NC1=NCCS1)[C@H](Cc1ccccc1)N1C(=O)c2ccccc2C1=O", "inhibition": "3.87% (inactive)"}, {"compound": "COc1cc(SC)ccc1C(=O)NCCOc1ccccc1Cl", "inhibition": "3.08% (inactive)"}, {"compound": "CC(NCc1cccs1)C(=O)Nc1cc(Cl)cc(Cl)c1", "note": "(stereo not drawn)", "inhibition": "3.33% (inactive)"}, {"compound": "Cc1ccc(-c2csc(N3CCN(c4cc5c(cc4Cl)nc(-c4ccncc4)n5CCOCCO)CC3)n2)cc1", "inhibition": "0.37% (inactive)"}, {"compound": "CC(C)CNC(=O)CC(c1ccccc1)c1c(O)ccc2ccccc12", "note": "(stereo not drawn)", "inhibition": "-0.94% (inactive)"}, {"compound": "O=C(Cc1ccccc1)Nc1ccc(C(=O)Nc2ccccc2C(=O)O)cc1", "inhibition": "2.96% (inactive)"}, {"compound": "COC(=O)c1cccnc1NC(=S)NC(C)C", "inhibition": "-2.4% (inactive)"}, {"compound": "O=C(CSc1cccc[n+]1[O-])c1ccc(-c2ccccc2)cc1", "inhibition": "-3.2% (inactive)"}, {"compound": "Cc1ccc(Sc2cc(C(=O)c3ccccc3C(=O)O)ccc2[N+](=O)[O-])cc1", "inhibition": "-2.36% (inactive)"}, {"compound": "Cc1cc(N=Nc2ccc3ccccc3c2)ccc1O", "inhibition": "-3.33% (inactive)"}, {"compound": "CCOC(=O)C(C)Sc1nc2ccccc2c(=O)n1CC1CCCCC1", "note": "(stereo not drawn)", "inhibition": "2.53% (inactive)"}, {"compound": "Cc1cc(=O)oc2cc(OC(C)C(=O)NCCc3ccc(S(N)(=O)=O)cc3)ccc12", "note": "(stereo not drawn)", "inhibition": "-1.68% (inactive)"}, {"compound": "O=C(Nc1nc2ccccc2s1)c1ccc2c(c1)OCO2", "inhibition": "21.8% (active)"}, {"compound": "COc1ccc(-c2cn3ccc(C)cc3n2)cc1", "inhibition": "61.9% (active)"}, {"compound": "Nc1cc(N2CCCCCC2)c2nonc2c1[N+](=O)[O-]", "inhibition": "0.32% (inactive)"}, {"compound": "O=C(CN1CCN(c2ccccn2)CC1)N1CCc2ccccc21", "inhibition": "2.52% (inactive)"}, {"compound": "COc1ccc(C(=O)Nc2ccccc2C(=O)N/N=C/c2ccc(O)c(OC)c2)cc1", "inhibition": "89% (active)"}, {"compound": "COc1ccc(CNC(=O)CCN2C(=O)c3ccccc3C2=O)cc1", "inhibition": "3.06% (inactive)"}, {"compound": "O=c1oc(/C=C/c2ccccc2)nc2ccccc12", "inhibition": "21% (active)"}, {"compound": "Cc1ccc(SCCC(=O)OCC(=O)Nc2ncc(Cl)cc2Cl)cc1", "inhibition": "3.89% (inactive)"}, {"compound": "COc1ccc(-n2c(C)cc(C(=O)CN3C(=O)NC4(CCc5ccccc54)C3=O)c2C)cc1", "note": "(stereo not drawn)", "inhibition": "2.66% (inactive)"}, {"compound": "Cc1ccc(-n2cc3ccc([N+](=O)[O-])cc3n2)cc1", "inhibition": "9.46% (inactive)"}, {"compound": "CCOC(=O)N1CCN(C(=O)COCc2cc(-c3ccc4c(c3)OCO4)on2)CC1", "inhibition": "-2.54% (inactive)"}, {"compound": "Cc1cccc(NC(=O)c2cccc(C(=O)Nc3cccc(C)c3C)n2)c1C", "inhibition": "-2.8% (inactive)"}, {"compound": "Cc1cc(C)nc(SCC(=O)c2ccc(Cl)cc2)n1", "inhibition": "-0.36% (inactive)"}, {"compound": "OC(c1nc2ccc(F)cc2[nH]1)C(O)c1nc2ccc(F)cc2[nH]1", "note": "(stereo not drawn)", "inhibition": "-4.25% (inactive)"}, {"compound": "CS(=O)(=O)N1CCN(C(=O)Cc2ccccc2)CC1", "inhibition": "-2.11% (inactive)"}, {"compound": "O=C(NC(=O)N1CCOCC1)c1ccccc1", "inhibition": "0.55% (inactive)"}, {"compound": "O=C(CCCc1ccccc1)NCc1ccccc1", "inhibition": "-2.48% (inactive)"}, {"compound": "O=C(NCc1ccco1)/C(=C\\c1cccc([N+](=O)[O-])c1)NC(=O)c1ccco1", "inhibition": "-0.13% (inactive)"}, {"compound": "CC(CC(=O)Nc1ccc(F)cc1F)S(=O)(=O)c1ccc2c(c1)NC(=O)CO2", "note": "(stereo not drawn)", "inhibition": "-2.21% (inactive)"}, {"compound": "COc1ccc(/C=N/Nc2nc3ccccc3c(=O)[nH]2)cc1", "inhibition": "0.73% (inactive)"}, {"compound": "COc1ccccc1CNS(=O)(=O)c1c(C)[nH]c(C)c1C(=O)N1CCCCC1", "inhibition": "-3% (inactive)"}, {"compound": "CCN(C(=O)c1cc([N+](=O)[O-])ccc1NCc1cccnc1)c1ccccc1", "inhibition": "-2.39% (inactive)"}, {"compound": "Clc1cccc(N=C2NN=C(c3ccc4c(c3)OCCO4)CS2)c1", "inhibition": "38.8% (active)"}, {"compound": "CCCc1nc2ccccc2c(C(=O)OCC(=O)c2ccc3c(c2)NC(=O)CO3)c1CC", "inhibition": "10.5% (inactive)"}, {"compound": "Cc1ccc(C(=O)Nc2ccc(C)c(S(=O)(=O)N(C)C)c2)s1", "inhibition": "0.01% (inactive)"}, {"compound": "O=C(O)c1cc2c(cc1NC(=O)c1c(F)cccc1Cl)OCCCO2", "inhibition": "1.02% (inactive)"}, {"compound": "CCOc1cc(C2/C(=C(/O)c3ccc(S(=O)(=O)N4CCCCC4)cc3)C(=O)C(=O)N2CCOC)ccc1O", "note": "(stereo not drawn)", "inhibition": "-4.72% (inactive)"}, {"compound": "C=CCc1cc(S(=O)(=O)c2ccc(O)c(CC=C)c2)ccc1O", "inhibition": "-0.52% (inactive)"}, {"compound": "COc1ccc(C(=O)N[C@H](C(=O)NCc2ccccc2)C(C)C)cc1", "inhibition": "-4.29% (inactive)"}, {"compound": "Nc1ccc(-c2nnc(-c3ccccc3)o2)cc1", "inhibition": "20.3% (active)"}, {"compound": "CCN(CCCNC(=O)c1ccc2c(c1)NC(=O)CN2C)c1cccc(C)c1", "inhibition": "19.6% (active)"}, {"compound": "O=C(COc1nsnc1N1CCOCC1)Nc1ccccc1Cl", "inhibition": "-3.12% (inactive)"}, {"compound": "Cc1ccc(S(=O)(=O)NCC(=O)Nc2ccc3c(c2)OCCO3)cc1", "inhibition": "5.88% (inactive)"}, {"compound": "COc1ccc(Cc2nnc(NC(=O)c3ccc(OC)cc3OC)s2)cc1", "inhibition": "-0.32% (inactive)"}, {"compound": "CN(C)c1ccc(-n2cccc2/C=N/n2cnnc2)cc1", "inhibition": "54.3% (active)"}, {"compound": "COc1ccc(CC(=O)N/N=C(\\C)c2ccccn2)cc1", "inhibition": "2.53% (inactive)"}, {"compound": "COc1ccc(/C=N/Nc2ccccc2C(=O)O)cc1", "inhibition": "24.7% (active)"}, {"compound": "Clc1ccc(-c2ncc3ccccn23)c(Cl)c1", "inhibition": "4.35% (inactive)"}, {"compound": "COc1ccc(Cl)cc1-n1c(=S)sc2c(=O)n(-c3ccc(F)cc3)c(SCC(=O)O)nc21", "inhibition": "-4.32% (inactive)"}, {"compound": "CCC1Oc2ccccc2N(CC(=O)NCCCN2CCN(CC)CC2)C1=O", "note": "(stereo not drawn)", "inhibition": "-0.16% (inactive)"}, {"compound": "Cc1ccc2c(N)c(C(=O)c3ccccc3)sc2n1", "inhibition": "1.67% (inactive)"}, {"compound": "CCn1c(CC(=O)Nc2ccccc2C)nnc1SCC(=O)NC1=NCCS1", "inhibition": "3.37% (inactive)"}, {"compound": "Cc1nn(Cc2ccccc2)c(Cl)c1C(=O)OC1CCOC1=O", "note": "(stereo not drawn)", "inhibition": "-0.01% (inactive)"}, {"compound": "CCCCCc1ccc(-c2ccc(OCC)cc2)nc1", "inhibition": "0.91% (inactive)"}, {"compound": "Cc1cccc(CCNC(=O)Cn2ncc3c([nH]c4ccc(C)cc43)c2=O)c1", "inhibition": "20.9% (active)"}, {"compound": "O=C(CSC(=S)N1CCOCC1)c1cc(Br)cc(Br)c1O", "inhibition": "-0.31% (inactive)"}, {"compound": "NC(=O)c1ccc(NC(=O)COC(=O)c2c3c(nc4ccccc24)/C(=C\\c2ccc4c(c2)OCO4)CCC3)cc1", "inhibition": "-5.16% (inactive)"}, {"compound": "COc1ccc(N2C(=O)NC(NS(=O)(=O)c3ccc(Cl)cc3)(C(F)(F)F)C2=O)cc1", "note": "(stereo not drawn)", "inhibition": "1.44% (inactive)"}, {"compound": "CC1CCN(CC(O)COc2ccc(C(=O)c3ccccc3)cc2)CC1", "note": "(stereo not drawn)", "inhibition": "-4.35% (inactive)"}, {"compound": "CCc1ccccc1OCC(=O)Nc1ccc2c(c1)OCCO2", "inhibition": "-5.09% (inactive)"}, {"compound": "COc1ccc(C(=O)/C=C/Nc2ccccn2)cc1", "inhibition": "65.4% (active)"}, {"compound": "Cn1c(SCC(=O)N2CCCC2)nnc1-c1cccs1", "inhibition": "-5.69% (inactive)"}, {"compound": "O=C(COc1cc2oc(=O)c3c(c2cc1Cl)CCC3)NCCCN1CCOCC1", "inhibition": "-0.69% (inactive)"}, {"compound": "CCCS(=O)(=O)N1CCCC(C(=O)NCCN2CCCCC2C)C1", "note": "(stereo not drawn)", "inhibition": "20.8% (active)"}, {"compound": "COc1cc2ccccc2cc1C(=O)Nc1nc(C)c(C(C)=O)s1", "inhibition": "10.7% (inactive)"}, {"compound": "COc1ccc(C(C)NC(=O)C2CCCC2)cc1", "note": "(stereo not drawn)", "inhibition": "-1.94% (inactive)"}, {"compound": "CC(C)C[C@H](NC(=O)N1CCn2c1nc1ccccc12)C(=O)NC1CC1", "inhibition": "-4.43% (inactive)"}, {"compound": "Cc1ccc(C(=O)O/N=C(\\N)c2ccccn2)cc1Cl", "inhibition": "42.5% (active)"}, {"compound": "CCOC(=O)CSc1nc2ccc(C)cc2[nH]1", "inhibition": "1.44% (inactive)"}, {"compound": "O=C(Nc1cccnc1)c1cccc(S(=O)(=O)N2CCCC2)c1", "inhibition": "-0.49% (inactive)"}]}]}
